Results on 85 molecules are retold here after PubChem BioAssay AID588591 (National Center for Advancing Translational Sciences (NCATS), 2011).

Molecules are shown by their SMILES. The whole screen tested about 390,000 compounds, of which about 4,700 (1.2%) were called active. Another 4% or so got no clear call; they are omitted. The call rests on the fitted dose curve; in most records, active means well fitted inhibition curve with a large enough effect; inconclusive means small, poorly fitted or top-dose-only effect, or another doubt; inactive means no such curve, though single readings can be large or run the other way. Shown is part of a subset that was picked to be rich in actives. Entries that show only a call come without a potency.
Potency means the concentration at half of the fitted maximal effect.

Chain of DNA polymerase eta (Homo sapiens) (Q9Y253 whole entry, looked up): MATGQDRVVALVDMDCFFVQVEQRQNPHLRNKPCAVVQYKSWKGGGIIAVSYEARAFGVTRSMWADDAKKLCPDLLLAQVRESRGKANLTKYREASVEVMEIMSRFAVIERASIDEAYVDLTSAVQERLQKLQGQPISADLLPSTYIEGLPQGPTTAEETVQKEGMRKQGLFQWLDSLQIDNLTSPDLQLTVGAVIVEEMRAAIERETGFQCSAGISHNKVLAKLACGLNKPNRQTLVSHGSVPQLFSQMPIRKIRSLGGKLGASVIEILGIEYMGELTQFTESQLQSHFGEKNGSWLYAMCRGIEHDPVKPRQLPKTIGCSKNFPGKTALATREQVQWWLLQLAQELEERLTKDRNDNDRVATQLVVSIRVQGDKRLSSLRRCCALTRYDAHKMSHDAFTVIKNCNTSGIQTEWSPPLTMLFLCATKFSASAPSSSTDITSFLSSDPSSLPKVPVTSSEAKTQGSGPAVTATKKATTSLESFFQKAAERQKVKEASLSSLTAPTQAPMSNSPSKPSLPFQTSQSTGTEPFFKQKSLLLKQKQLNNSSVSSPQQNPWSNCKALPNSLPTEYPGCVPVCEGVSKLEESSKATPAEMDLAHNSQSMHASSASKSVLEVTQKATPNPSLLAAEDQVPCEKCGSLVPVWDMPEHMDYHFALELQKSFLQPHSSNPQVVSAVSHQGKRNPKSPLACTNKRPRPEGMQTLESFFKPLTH

This experiment concerns the target DNA polymerase eta (Homo sapiens) (UniProt Q9Y253). The experiment is described as follows: qHTS for Inhibitors of Polymerase Eta. The conditions noted are these: recombinant Pol eta, fluorescent DNA replication assay; series mostly up to 114 µM. The gist of the method:
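Pol eta at 10 nM preincubated with compounds 15 min at room temperature; reaction started with fluorescent substrate (50 nM final) and read kinetically at 0 and 10 min.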
For orientation: qHTS replaces the single test concentration by a dilution series.
As for `COc1ccc(S(=O)(=O)c2c(Nc3ccc(C)cc3)sc(C(=O)c3ccc(C)cc3)c2N)cc1`, the Potency result was “inactive”.

For the molecule `Cc1ccc(Cl)cc1NC(=O)Cc1ccc(-n2c(C)nc3cccnc32)cc1`, the Potency entry was “inactive”.

For the molecule `O=C(CSCc1ccc([N+](=O)[O-])cc1)NCCSCc1ccccc1`, the Potency result was “inactive”.

For the molecule `COc1ccc(C(=O)Nc2cccc(/C=C(/CCC(=O)O)c3nc4ccccc4s3)c2)cc1`, the Potency is 39.8 µM (active).

Regarding `COc1ccc(C(=O)Nc2nonc2-c2ccc(OC)c(OC)c2)cc1Cl`, the Potency entry is “inactive”.

As for `CCN(CC)CCCC(C)n1c2nc(=O)[nH]c(=O)c-2nc2cc(Cl)ccc21` (stereo not given), the Potency is 31.6 µM (active).

Turning to `O=C(Nc1ccc(F)cc1F)c1ccc2c(=O)n3c(nc2c1)CCCCC3`, the Potency result was “inactive”.

Regarding `C[C@@H]1O[C@@H](OC[C@H]2O[C@@H](Oc3c(-c4ccc(O)cc4)oc4cc(O)cc(O)c4c3=O)[C@H](O)[C@@H](O)[C@@H]2O)[C@H](O)[C@H](O)[C@H]1O`, the Potency result was “inactive”.

On to `CCCCN(CC)CCCNC(=O)Cn1ncc2c([nH]c3ccc(C)cc32)c1=O`, for which the Potency result was “inactive”.

`Cc1cc(-c2n[nH]c(=S)n2-c2ccc(C)c(C)c2)no1`: the Potency result is “inactive”.

For `CCOC(=O)C1C(=O)C=C(c2ccc(OC)cc2)CC1c1ccco1` (stereo not given), the Potency result was “inactive”.

With `CCSc1nnc2c(n1)OC(c1ccc(OCC(=O)O)cc1)Nc1ccccc1-2` (stereo not given), the Potency entry is “inactive”.

As to `CC(C)(C)C1CCc2c(sc(NC(=O)c3ccccc3F)c2C(=O)N2CCCCC2)C1` (stereo not given), the Potency entry was “inactive”.

As to `COC(=O)c1sc(-c2ccc(C(C)(C)C)cc2)cc1NC(=O)/C=C/C(=O)O`, the Potency was 79.4 µM (active).

Turning to `CCOC(=O)c1c(S(=O)(=O)NCC(=O)Nc2ccc(Cl)c(C(F)(F)F)c2)c(C)n(C)c1C`, the Potency result was “inactive”.

For `COc1ccc(NC(=O)/C(C#N)=C\c2cc(OC)c(OCc3ccc(C(=O)O)cc3)cc2Br)cc1`, the Potency was 50.1 µM (active).

For the molecule `CC(=O)c1nn(-c2ccc(OC(F)(F)F)cc2)nc1Nc1ccccc1`, the Potency entry was “inactive”.

Consider `Oc1c(C(c2ccccc2Cl)N2CCOCC2)sc2nc(-c3ccco3)nn12` (stereo not given), for which the Potency entry was “inactive”.

`COCCCn1c(Cc2csc(Nc3cccc(Cl)c3)n2)nnc1SCC(=O)OC1CCCCC1`: the Potency was 7.94 µM (active).

With `CC(=O)c1cccc(Nc2ccc3cc(S(=O)(=O)N4CCC(C)CC4)ccc3n2)c1`, the Potency result is “inactive”.

With `O=C(CCNC(=O)c1ccccc1)NN=Cc1ccc(Br)o1`, the Potency was 56.2 µM (active).

As for `N=C1C(c2nc3ccccc3[nH]2)=C(O)CN1NC(=O)c1c[nH]c2ccccc12`, the Potency result was “inactive”.

As to `Cc1ccc(Oc2c(C(F)(F)F)oc3c(CN4CCCCC4)c(O)ccc3c2=O)cc1`, the Potency result was “inactive”.

In the case of `Cc1c(CCC(=O)N[C@@H](CC(C)C)C(=O)O)c(=O)oc2c(C)c3oc4c(c3cc12)CCCC4`, the Potency entry was “inactive”.

Take `CC(=O)c1ccc(NS(=O)(=O)c2ccc(-c3cc(C)no3)s2)cc1`: the Potency entry was “inactive”.

As for `CCOc1ccc(-c2cc3nc(C4CCN(C(=O)OC(C)(C)C)CC4)c(C(=O)Nc4cccc(CC)c4)cn3n2)cc1`, the Potency entry was “inactive”.

As to `CCCN(C(=O)Cn1ncc2c([nH]c3ccc(C)cc32)c1=O)c1ccccc1C`, the Potency entry was “inactive”.

As to `N#Cc1ccc(/C=C2\CCn3c2nc2cc(C(=O)O)ccc2c3=O)cc1`, the Potency entry was “inactive”.

Take `Cc1ccc(-c2ccc(/C=C(\C#N)C(N)=S)o2)c([N+](=O)[O-])c1`: the Potency result was “inactive”.

Regarding `Cc1ccc(O)c(/C=N/NC(=O)COc2ccc3c(C)cc(=O)oc3c2)c1`, the Potency is 50.1 µM (active).

Take `Cc1cc(-c2n[nH]c(=S)n2/N=C/C(Br)=C/c2ccccc2)n[nH]1`: the Potency was 14.1 µM (active).

`COc1ccccc1CNC(=O)c1ccc(CS(=O)c2ccccc2Cl)o1` (stereo not given): the Potency entry was “inactive”.

Turning to `O=C(CCc1nc(CN2CCN(S(=O)(=O)c3ccc(Cl)cc3)CC2)no1)N1CCCCC1`, the Potency result is “inactive”.

Consider `NS(=O)(=O)c1ccc2nc(NC(=O)COc3ccccc3)sc2c1`, for which the Potency entry is “inactive”.

On to `COc1ccc(CCNc2nc3c(-c4cccc(F)c4)nnn3c3ccccc23)cc1OC`, for which the Potency entry is “inactive”.

In the case of `COc1ccc(CCOC2OC(CO)C(OC(=O)/C=C/c3ccc(O)c(OC)c3)C(O[C@H]3O[C@@H](C)[C@H](O)[C@@H](O)[C@H]3O)C2O)cc1O` (stereo not given in full), the Potency entry was “inactive”.

On to `COc1ccc(Cl)cc1NC(=O)CCS(=O)(=O)c1ccc(Br)cc1`, for which the Potency was 20 µM (active).

Regarding `Cc1cc(C(=O)COc2ccccc2[N+](=O)[O-])c(C)n1-c1cccc(S(=O)(=O)N2CCOCC2)c1`, the Potency entry was “inactive”.

Consider `Cc1ccc(CNC(=O)c2c(O)nc3c(C)cccn3c2=O)cc1`, for which the Potency entry is “inactive”.

As for `O=C(CC1N=C2c3ccccc3N=C(SCc3cccc(Cl)c3)N2C1=O)NCc1ccc2c(c1)OCO2` (stereo not given), the Potency result is “inactive”.

For `COc1cc(-c2noc(-c3ccc(N4CCCC4)c([N+](=O)[O-])c3)n2)cc(OC)c1OC`, the Potency entry is “inactive”.

Regarding `CC(=O)c1ccccc1OCc1ccc(C(=O)c2ccccc2)cc1`, the Potency result is “inactive”.

For the molecule `COc1cccc(NC(=O)CSC2=Nc3ccccc3C3=NC(CC(=O)NC4CCCCC4)C(=O)N23)c1` (stereo not given), the Potency entry is “inactive”.

For `COc1ccc(CCNC(=O)c2cn(C)c3ccc(S(=O)(=O)N(C)C4CCCCC4)cc3c2=O)cc1OC`, the Potency entry was “inactive”.

On to `O=C(NCCc1ccccc1)c1cnc2sc(N3CCCC3)nn2c1=O`, for which the Potency entry was “inactive”.

Regarding `Cc1cc(-c2ccccc2)n2nc(-c3ccccc3)cc2n1`, the Potency entry was “inactive”.

Take `CSc1nnc(SCc2nc3sc(C(=O)O)c(C)c3c(=O)[nH]2)s1`: the Potency is 3.16 µM (active).

`CCOC(=O)c1c(C)[nH]c2c1-c1ccccc1C(=O)C2=O`: the Potency was 3.16 µM (active).

On to `CCOc1ccccc1NC(=O)COc1ccc(S(=O)(=O)N2CCCC2)cc1`, for which the Potency entry was “inactive”.

Consider `Cc1c(C(=O)NC2CCCCC2)oc2ccccc12`, for which the Potency result is “inactive”.

Regarding `ON=C1/C(=N\O)CC2(C/C1=N/O)OCCO2`, the Potency is 56.2 µM (active).

Regarding `CC(Oc1ccc(Br)cc1)C(=O)NCC(c1ccco1)N1CCCCC1` (stereo not given), the Potency result is “inactive”.

In the case of `COC(=O)c1ccc(Cn2c(SCC(=O)N(C)c3ccccc3)nc3ccccc32)cc1`, the Potency entry was “inactive”.

Turning to `COc1ccc(Cn2ccnc2SCC(=O)Nc2ccc3c(c2)OCO3)cc1`, the Potency entry is “inactive”.

Turning to `COc1ccc(Cn2c(C(=O)O)c(CNCCc3cccs3)c3ccc(OC)cc32)cc1`, the Potency entry is “inactive”.

As to `COc1cccc(NC(=O)N(Cc2cn(C)c3ccccc23)C2CCCCCC2)c1`, the Potency entry is “inactive”.

For `O=C(NC1CCCCC1)C1CCCN(S(=O)(=O)c2ccc(Br)s2)C1` (stereo not given), the Potency result is “inactive”.

As to `COc1cc(CN2CC(C)CC(C)C2)cc([N+](=O)[O-])c1O` (stereo not given), the Potency result was “inactive”.

Turning to `COc1cccc2c1C(=O)c1c(O)c3c(c(O)c1C2=O)CC(O)(C(C)=NNC(=O)c1ccc(Cl)c(Cl)c1)CC3OC1CC(N)C(O)C(C)O1` (stereo not given), the Potency is 12.6 µM (active).

On to `CCCS(=O)(=O)c1ncc(Cl)c(C(=O)Nc2scc(-c3ccccc3)c2C(=O)OCC)n1`, for which the Potency entry was “inactive”.

For the molecule `COc1ccc(CCNS(=O)(=O)c2cc(-c3cc(C)no3)ccc2C)cc1OC`, the Potency entry was “inactive”.

For the molecule `CCc1ccccc1NC(=O)c1sc2nc3c(cc2c1N)CN(Cc1ccccc1)CC3`, the Potency result was “inactive”.

As for `Cc1ccc(CN(C(=O)c2ccccc2[N+](=O)[O-])c2ccccn2)cc1`, the Potency result is “inactive”.

As for `COc1ccc(CCNC(=O)c2cc3cccc4c3n2CC(C)S4)c(OC)c1OC` (stereo not given), the Potency result is “inactive”.

For `CN1CCN(C(=O)c2cnn(-c3ccccc3)c2NC(=O)c2ccc([N+](=O)[O-])cc2)CC1`, the Potency entry was “inactive”.

For the molecule `Cc1cccc2nc(-c3ccc(Cl)s3)c(Nc3ccc4c(c3)OCCO4)n12`, the Potency result is “inactive”.

For the molecule `Cn1c(SCC(=O)N2CCCc3ccccc32)ncc(C(=O)Nc2ccc(F)cc2)c1=O`, the Potency entry was “inactive”.

Take `COc1cc(O)c2c(=O)c3c(O)c(O)ccc3oc2c1OC`: the Potency result was “inactive”.

In the case of `O=C(NCc1ccc(F)cc1)c1ccc2nc(N3CCCCC3)sc2c1`, the Potency result is “inactive”.

As for `CCC(CC)c1nn2cc(-c3ccccc3)nc2s1`, the Potency result is “inactive”.

Turning to `CCC1=Nc2cc(C(=O)NCCCOC(C)C)ccc2Sc2ccc(C)cc21`, the Potency result was “inactive”.

Turning to `O=C(NCc1ccccc1)c1cc(-c2cccc(Cl)c2)on1`, the Potency result was “inactive”.

For `CC1CCN(c2ccc(C(=O)NCc3ccc4c(c3)OCO4)cc2[N+](=O)[O-])CC1`, the Potency entry was “inactive”.

Consider `O=C(NCc1ccccc1)C1=C[C@@H](c2ccccc2)C[C@@H](OCCCCO)O1`, for which the Potency result is “inactive”.

Take `Clc1ccc(CSc2nncn3c2cc2occc23)cc1`: the Potency result is “inactive”.

In the case of `COC(=O)c1ccc(-c2nc3cc(NC(C)=O)ccc3o2)cc1`, the Potency result was “inactive”.

As to `COC(=O)c1c(NC(=O)c2ccc(Cl)c(Cl)c2)sc2c1CCCC2`, the Potency result is “inactive”.

Regarding `C/C(=N\Nc1cccc(C(=O)O)c1)c1ccc2c(c1)Nc1ccccc1S2`, the Potency is 20 µM (active).

For the molecule `O=C(CCSCc1cccc(F)c1)NCc1ccccc1`, the Potency entry was “inactive”.

For the molecule `Cc1ccc(N=C2NC(=O)/C(=C/C=C/c3ccco3)S2)cc1C`, the Potency is 8.91 µM (active).

As for `Cc1c(C)n(Cc2ccc(Cl)cc2)c2ccc(C(=O)N3CCN(c4ccccc4F)CC3)cc12`, the Potency result was “inactive”.

Consider `N#Cc1c(-c2cccs2)nc(SCC(=O)c2ccc(Br)cc2)[nH]c1=O`, for which the Potency was 35.5 µM (active).

Regarding `Cc1cc(C)c(NC(=O)CSc2nc3nccnc3c(=O)n2CCc2c[nH]c3ccccc23)c(C)c1`, the Potency entry was “inactive”.

Take `NC1=CC(=O)C(=O)c2cccnc21`: the Potency was 8.91 µM (active).

Turning to `COc1cccc(NC(=O)c2ccc3nc(CCc4ccccc4)oc3c2)c1`, the Potency entry is “inactive”.
